Sfp PPTase inh: qHTS Assay for Inhibitors of Bacillus subtilis Sfp phosphopantetheinyl transferase (PPTase). Potency, µM, hits mostly inhibitors. 4'-phosphopantetheinyl transferase ffp (Bacillus subtilis), Q9F4F7. AID 1490, 2009. Biochemical Sfp PPTase activity, qHTS. 310,000 compounds, 3.5% hits;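 further: the enzyme is Sfp with the accession as filed and its product quenches rhodamine fluorescence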
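Buffer: 50 mM Hepes-Na pH 7.6, 10 mM MgCl2, 0.01% Nonidet P-40, 0.01% BSA. Enzyme 15 nM, pre-exposed to compound 15 min; substrates then added and fluorescence change tracked over 30 min.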
BAZ2B inh: qHTS Assay for Inhibitors of BAZ2B; AlphaScreen BAZ2B-H3K14Ac peptide displacement; Bromodomain adjacent to zinc finger domain protein 2B (Homo sapiens), Q9UIF8; 360,000 compounds, 4.4% hits; Potency, µM (titrated, usually from 114 µM), most hits filed as inhibitors; AID 504333, 2011; further: nearly all actives have a fitted effect of over 60% in size
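In this displacement format the biotinylated H3(5-23) peptide acetylated at Lys14 serves as ligand at 50 nM, with BAZ2B at 50 nM in PBS pH 7.4 containing 0.01% Tween-20. Donor and acceptor beads are 10 ug/mL final.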
G9a inh: qHTS Assay for Inhibitors of Histone Lysine Methyltransferase G9a; Histone-lysine N-methyltransferase EHMT2 (Homo sapiens), Q96KQ7; 350,000 compounds, 8.8% hits; AID 504332, 2011; Potency, µM (highest dose often 102 µM), hits mostly inhibitors; G9a H3K9 monomethylation, AlphaScreen, 2 h; further: nearly all actives have a fitted effect of over 75% in size
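Readings reflect AlphaScreen signal from monomethyl-H3K9 antibody detection. HMT at 20 nM; substrate b-H3K9 500 nM; cofactor SAM 20 uM; 2 h RT reaction; compounds tested as titrations in qHTS with 15 min preincubation.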
HP1b chromo inh: HTS for Inhibitors of HP1-beta Chromodomain Interactions with Methylated Histone Tails. AlphaScreen HP1-beta / biotin-H3K9me3 peptide binding. Potency, µM (series often up to 114 µM), usual class: inhibitors. 390,000 compounds, 0.56% hits. AID 540317, 2011; further: nearly all actives have a fitted effect of over 70% in size
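Compound inhibition of the preformed complex between 50 nM HP1-beta and 50 nM biotinylated H3K9me3 peptide was read by AlphaScreen. Buffer was PBS pH 7.4 with 0.01% Tween-20. Incubations ran 30 min at room temperature, with 10 ug/mL donor/acceptor beads.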
TDP1 inh: qHTS Assay for Inhibitors of Tyrosyl-DNA Phosphodiesterase (TDP1) | Tyrosyl-DNA phosphodiesterase 1 (Homo sapiens), Q9NUW8 | recombinant TDP1, AlphaScreen DNA substrate cleavage | Potency, µM (series often up to 130 µM), most hits filed as inhibitors | 350,000 compounds, 0.28% hits | AID 485290, 2010; further: nearly all actives have a fitted effect of over 40% in size
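E. coli-derived human Tdp1, 1 nM final. Cpd preinc 15 min RT; substrate 15 nM final, 5 min RT; AS bead mix 10 ug/ml final, 10 min RT. Signal loss = tyrosine-FITC cleavage. No-enzyme wells = max signal.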
JMJD2A Tudor: qHTS Assay for Inhibitors of JMJD2A-Tudor Domain. Potency, µM (series often up to 114 µM), usual class: inhibitors. 390,000 compounds, 4.4% hits. Lysine-specific demethylase 4A (Homo sapiens), O75164. AlphaScreen JMJD2A-Tudor / H3K4me3 peptide binding; further: nearly all actives have a fitted effect of over 50% in size
Target sequence (O75164 whole entry, looked up, the tested form may be a part): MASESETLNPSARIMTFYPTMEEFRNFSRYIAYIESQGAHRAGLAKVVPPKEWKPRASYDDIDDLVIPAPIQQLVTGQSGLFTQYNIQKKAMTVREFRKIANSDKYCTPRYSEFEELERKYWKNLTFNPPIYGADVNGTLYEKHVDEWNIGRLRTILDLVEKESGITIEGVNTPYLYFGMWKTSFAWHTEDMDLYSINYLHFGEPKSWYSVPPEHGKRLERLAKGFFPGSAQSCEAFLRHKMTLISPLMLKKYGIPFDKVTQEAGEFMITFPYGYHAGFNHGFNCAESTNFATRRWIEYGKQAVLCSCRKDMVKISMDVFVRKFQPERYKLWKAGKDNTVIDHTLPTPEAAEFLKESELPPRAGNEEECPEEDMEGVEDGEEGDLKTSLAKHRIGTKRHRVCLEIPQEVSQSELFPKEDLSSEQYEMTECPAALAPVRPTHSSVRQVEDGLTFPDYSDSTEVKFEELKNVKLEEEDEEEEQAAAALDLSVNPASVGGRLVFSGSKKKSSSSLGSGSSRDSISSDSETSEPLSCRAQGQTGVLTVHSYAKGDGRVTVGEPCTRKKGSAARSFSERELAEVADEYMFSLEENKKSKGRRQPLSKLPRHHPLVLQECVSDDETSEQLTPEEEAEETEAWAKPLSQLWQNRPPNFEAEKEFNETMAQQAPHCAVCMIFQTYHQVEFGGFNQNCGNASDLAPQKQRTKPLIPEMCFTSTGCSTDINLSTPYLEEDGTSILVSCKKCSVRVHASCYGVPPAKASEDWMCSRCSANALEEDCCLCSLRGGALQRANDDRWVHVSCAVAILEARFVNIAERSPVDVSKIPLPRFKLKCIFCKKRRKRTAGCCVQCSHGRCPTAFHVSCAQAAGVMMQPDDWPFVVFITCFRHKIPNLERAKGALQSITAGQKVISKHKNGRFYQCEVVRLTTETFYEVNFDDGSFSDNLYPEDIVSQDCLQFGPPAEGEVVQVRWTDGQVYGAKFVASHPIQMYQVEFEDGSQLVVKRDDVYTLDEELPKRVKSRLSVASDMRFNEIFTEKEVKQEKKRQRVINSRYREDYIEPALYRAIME
A number is an active result; i = inactive; ? = inconclusive; nt = not tested or not shown; [ ] = dose if it differs, or a comment. Shown are actives, neighbours in structure and some others; about 12% of the full set was active somewhere. The call rests on the fitted dose curve; in most records, active means well fitted curve in the direction sought with a large enough effect; inconclusive means small, poorly fitted or top-dose-only effect, or another doubt; inactive means no such curve, though single readings can be large; an effect the other way counts as inactive or inconclusive.

SMILES | Sfp PPTase inh | BAZ2B inh | G9a inh | HP1b chromo inh | TDP1 inh | JMJD2A Tudor
COc1cccc(CNC(=O)Nc2cccs2)c1 | 44.7µM | i | 44.7µM | i | i | i
Cc1c(/C=N/NC(=O)c2cccnc2)c2ccccn2c1C(=O)c1ccc(F)cc1 | i | i | i | nt | i | nt
CCOc1ccc(N2CC(C(=O)Nc3ccc(S(=O)(=O)N4CCCCC4)cc3)CC2=O)cc1 (stereo not given) | nt | i | 39.8µM | i | i | i
CC(CC(=O)Nc1cc(S(=O)(=O)N2CCOCC2)ccc1OCC(F)(F)F)c1ccccc1 (stereo not given) | nt | i | i[2.33 µM] | i | i | i
O=C(Cc1ccc(F)cc1)Nc1cccc(-c2cn3c(n2)SCC3)c1 | i | ? | 10µM | i | i | i
CC(C)(C)/C(O)=C/c1nc2ccccc2oc1=O | i | i | nt | i | i | i
O=C(NC(=S)NNS(=O)(=O)c1ccc(Cl)cc1)c1cccnc1 | i | i | 50µM | i | i | i
CCOC(=O)c1cccc(NC(=O)CCn2c(-c3ccc(F)cc3)cc(C(=O)OCC)c2C)c1 | nt | i | ? | i | i | i
Cc1ccc(/C=C2/C(=O)N(c3ccccc3)C(=S)N2C)o1 | 5.01µM | ? | 8.91µM | ? | i | ?
Cc1ccc(NC(=S)NNC(=O)CSc2nnc(-c3ccc(Cl)cc3)n2C2CCCCC2)cc1 | i | i | i | i | i | ?
Cc1ccc(C)c(N2N=C(C(=O)Nc3ccccc3N3CCCC3)CCC2=O)c1 | i | 35µM | 50µM | 50µM | i | 45µM
CC(=O)c1cccc(NC(=O)C(Cc2ccccc2)NS(=O)(=O)c2ccc(Br)s2)c1 (stereo not given) | nt | i | i | i | i | i
COc1cc(-c2nnc(NC(=O)CS(=O)(=O)c3ccc(F)cc3)o2)cc(OC)c1OC | nt | 56µM | i | i | i | 40µM
Cc1nnc(NC(=O)C2CCN(S(=O)(=O)c3ccc(F)c(F)c3)CC2)o1 | nt | nt | nt | i | i | 50µM
Nc1nc(SCC(=O)c2ccc(Cl)cc2)c2ncn(C3OC(CO)C(O)C3O)c2n1 (stereo not given) | nt | nt | nt | i | nt | ?
CN(C)CCOc1nc(-c2ccccc2)nc2c1oc1ccccc12 | i | i | ? | i | i | ?
Cc1c(N=C2NC(=O)/C(=C/c3ccc(O)cc3)S2)c(=O)n(-c2ccccc2)n1C | i | i | i | i | i | i
Cc1ccc(S(=O)(=O)N(C)CC(=O)NCCCn2nc(C)cc2C)cc1 | nt | nt | nt | i | i | i
Cc1ccc(C(=O)COC(=O)COc2ccc(C)c(C)c2)cc1 | i | i | i[0.501 µM] | i | i | i
COc1cc(-c2nc(N)n[nH]2)cc(OC)c1OC | i | i | i | i | i | i
CC1CCN(S(=O)(=O)c2ccc(C(=O)Nc3nnc(C4=COCCO4)o3)cc2)CC1 | i | ? | ? | i | i | i
O=S(=O)(Cc1ccccc1)N=Nc1c(O)[nH]c2ccc(Br)cc12 | i | i | 3.5µM | ? | i | 22µM
COc1ccccc1CNc1ccc(-c2nc(-c3ccco3)no2)cc1[N+](=O)[O-] | nt | i | ? | i | i | i
O=S(=O)(Nc1cc(O)cc2cccnc12)c1ccc(Cl)s1 | i | nt | nt | nt | i | 79µM
CN(CC(=O)Nc1sccc1C#N)S(=O)(=O)c1ccc(F)cc1 | nt | i | ? | i | i | i
SMILES | Sfp PPTase inh | BAZ2B inh | G9a inh | HP1b chromo inh | TDP1 inh | JMJD2A Tudor
O=C(O)/C=C/C(=O)Nc1ccc(C2(c3ccc(NC(=O)/C=C/C(=O)O)cc3)c3ccccc3-c3ccccc32)cc1 | i | 50.1µM | nt | i | nt | i
COc1cccc(N2CCN(C(=O)Cn3ncc4c3-c3ccccc3OC4)CC2)c1 | nt | i | i | i | i | i
O=C(CN1C(=O)NC(Cc2ccccc2)C1=O)Nc1ccc(F)c(F)c1F (stereo not given) | nt | i | i[2.33 µM] | i | i | i
Nc1cc(S(=O)(=O)N2CCOCC2)ccc1N1CCOCC1 | nt | nt | nt | i | i | i
CCOc1ccccc1CNC(=O)c1nc(-c2ccc(Cl)cc2)n2c1CCCCC2 | nt | 10µM | 10µM | i | i | ?
Cc1c(Cl)ccc2c1NC(=O)[C@]21N[C@@H](CCC(N)=O)[C@H]2C(=O)N(c3ccc(F)cc3)C(=O)[C@H]21 | i | i | 14µM | i | i | i
CCCCn1c(SCC(=O)N2CCC(C)CC2)nc2cc(S(N)(=O)=O)ccc21 | ? | i | 7.9µM | i | i | i
CCOC(=O)C1CCCN(C(=O)c2cccc(S(=O)(=O)N(Cc3ccccc3)c3ccccc3OC)c2)C1 (stereo not given) | nt | i | i[12.7 µM] | i | nt | i
CC1CCN(CC(=O)Nc2ccc(C(=O)N3CCCCC3)cc2)CC1 | i | 50µM | 28µM | ? | i | 1µM
Cc1cc(-c2nc3ncccc3o2)ccc1NC(=O)c1ccc(Br)cc1 | nt | i | i | i | i | i
COC1C(O)CC(=O)OC(C)C/C=C/C=C/[C@@H](OC2CCC(N(C)C)C(C)O2)C(C)C[C@@H](CC=O)[C@@H]1O[C@H]1OC(C)[C@H](O[C@@H]2C[C@@](C)(O)C(O)C(C)O2)C(N(C)C)C1O (stereo not given in full) | i | nt | i[2.33 µM] | nt | i | nt
Cc1ccc(-n2c(=O)c3c(C)c(C(=O)N(C)C)sc3n(CC(=O)C(C)(C)C)c2=O)cc1C | nt | i | i | i | i | i
C=CCc1ccc(OCCOCCOc2ccc(C)cc2[N+](=O)[O-])c(OC)c1 | i | i | i | i | i | i
Cc1ccc(C(=O)N2CCN(c3cc4c(cc3[N+](=O)[O-])n(C)c(=O)n4C)CC2)cc1 | i | 50µM | i | i | i | i
C/C(=N\Nc1nc2ccccc2[nH]1)c1ccc(N2CCOCC2)cc1 | i | 20µM | 50µM | ? | i | 35µM
CC(C)COc1ccc(/C(O)=C2/C(=O)C(=O)N(CCN(C)C)C2c2ccncc2)cc1 (stereo not given) | ? | i | ? | i | i | i
CC(C)c1ccc(C2c3[nH]c4ccccc4c3C[C@H]3C(=O)N(c4ccccc4C(=O)N4CCC[C@@H]4C(=O)O)C(=O)N23)cc1 (stereo not given in full) | i | i | i[12.7 µM] | i | nt | i
CC(C)CCOc1cccc(OCC(=O)O)c1 | i | i | i | i | i | i
CC(C)(C)NC(=O)NC(=O)CSc1ccc(S(=O)(=O)N2CCOCC2)cn1 | nt | i | 5.6µM | i | i | 79µM
COc1ccc([C@H]2[C@H](c3ccccc3)C(=O)N2Cc2ccccc2)cc1COc1ccc(NC(C)=O)cc1 | nt | nt | nt | nt | i | ?
CSCCC(NC(=O)c1ccc(Cl)cc1Cl)C(=O)N1CCCCCCC1 (stereo not given) | nt | ? | i | i | i | i
N#Cc1ccccc1OCc1cn(CC(=O)c2ccc(O)cc2)nn1 | nt | nt | nt | i | nt | 20µM
O=C1Nc2ccc(S(=O)(=O)Nc3ccccc3O)c3cccc1c23 | nt | i | 13µM | i | i | i
CCOC(=O)CSc1nnc(CSc2nc(N)c3c(C)c(C)sc3n2)n1-c1ccccc1 | i | i | 45µM | i | i | i
CCOC(=O)C1=C(COC(=O)c2ccccc2OC)NC(=O)NC1C (stereo not given) | nt | i | 3.2µM | i | i | i
COc1ccc(C(=O)CCN2CCCCCC2)cc1 | ? | i | 8.91µM | i | i | i

Source: PubChem (National Center for Advancing Translational Sciences (NCATS))
